Bioassay records from PubChem.
JMJD2E inh = blocks human JMJD2E demethylase activity; 1.6% of 230,000 active; Potency, µM (highest dose often 57.1 µM), most hits filed as inhibitors; JMJD2E catalytic domain, FDH-coupled NADH fluorescence (FDH is formaldehyde dehydrogenase); B2RXH2; AID 2147; also: nearly all actives have a fitted effect of over 50% in size
Target sequence (B2RXH2 1-337 limits assumed): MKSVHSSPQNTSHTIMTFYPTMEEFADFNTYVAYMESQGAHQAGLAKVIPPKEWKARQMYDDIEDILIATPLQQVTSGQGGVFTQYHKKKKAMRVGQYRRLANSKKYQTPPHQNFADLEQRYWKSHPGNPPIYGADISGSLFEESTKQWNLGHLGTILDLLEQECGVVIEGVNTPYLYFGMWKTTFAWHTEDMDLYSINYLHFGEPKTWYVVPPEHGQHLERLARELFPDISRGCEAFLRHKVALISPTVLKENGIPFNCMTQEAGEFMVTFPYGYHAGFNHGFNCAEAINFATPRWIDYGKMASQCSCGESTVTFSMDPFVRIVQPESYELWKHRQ
ALDH1A1 inh = ALDH1A1 (human) enzyme inhibition | P00352 | Purified ALDH1A1, NADH fluorescence, propionaldehyde substrate | Potency, µM (series often up to 75.3 µM), usual class: inhibitors | 7.3% of 220,000 active | AID 1030
Target sequence (P00352 whole entry, looked up): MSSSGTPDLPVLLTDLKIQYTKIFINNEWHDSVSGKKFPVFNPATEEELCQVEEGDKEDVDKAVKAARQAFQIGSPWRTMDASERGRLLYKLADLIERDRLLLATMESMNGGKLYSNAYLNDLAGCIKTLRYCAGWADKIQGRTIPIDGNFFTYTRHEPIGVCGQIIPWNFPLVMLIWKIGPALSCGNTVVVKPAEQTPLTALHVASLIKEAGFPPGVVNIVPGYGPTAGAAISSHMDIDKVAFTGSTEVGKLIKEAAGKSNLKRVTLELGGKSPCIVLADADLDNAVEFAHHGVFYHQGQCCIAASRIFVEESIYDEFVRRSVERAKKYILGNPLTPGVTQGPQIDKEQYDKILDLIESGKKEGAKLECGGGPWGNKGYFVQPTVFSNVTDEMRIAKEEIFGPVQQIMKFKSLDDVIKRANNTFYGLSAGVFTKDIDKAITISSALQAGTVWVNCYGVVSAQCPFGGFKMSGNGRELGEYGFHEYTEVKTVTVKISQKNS
Tau fluor cs = counter-screen for tau fibril formation inhibitors; tau K18 P301L Alexa594 fluorescence, heparin fibrillization; Potency, µM (titrated, usually from 57.7 µM); 0.93% of 280,000 active; active = well fitted curve in the direction sought with a large enough effect; inconclusive = small, poorly fitted or top-dose-only effect, or another doubt; inactive = no such curve, though single readings can be large; an effect the other way counts as inactive or inconclusive; also: nearly all actives have a fitted effect of over 55% in size
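Human tau K18 P301L (15 uM unlabeled, 0.24 uM Alexa 594-labeled) in 100 mM sodium acetate pH 7 with 20 uM heparin, 6 hr at 37 C. ThT 30 uM added, 1 hr ambient; Alexa 594 FP and total fluorescence read at 555/632 nm.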
HPGD inh = HPGD (human) dehydrogenase inhibition; P15428; purified HPGD, NADH fluorescence kinetic, PGE2 substrate; Potency, µM, actives largely listed as inhibitors; 4.3% of 150,000 active
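20 nM HPGD preincubated 15 min at room temperature with compound in 50 mM Tris-HCl pH 8, 0.01% Tween 20. Started with 1 mM NAD+ and 30 uM prostaglandin E2; NADH fluorescence (360/450 nm) read 5 times over 30-s intervals, last minus first.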
Tau ThT inhib = tau fibrillization inhibition (ThT binding) | 2.1% of 270,000 active | recombinant tau K18 P301L, heparin-induced fibrillization, ThT fluorescence | P10636 | Potency, µM (top dose mostly 57.4 µM), hits mostly inhibitors; active = well fitted curve in the direction sought with a large enough effect; inconclusive = small, poorly fitted or top-dose-only effect, or another doubt; inactive = no such curve, though single readings can be large; an effect the other way counts as inactive or inconclusive; also: nearly all actives have a fitted effect of over 55% in size
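Using a mix of unlabeled (15 uM) and Alexa 594-labeled (0.24 uM) tau K18 P301L, heparin-triggered fibrillization over 6 hr at 37 C was scored by ThT fluorescence.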
Tau FP inhib = blocks human tau fibril formation measured by polarization; P10636; K18 P301L tau heparin fibrillization, Alexa594 FP, 6 h; Potency, µM (top dose mostly 57.7 µM), usual class: inhibitors; 0.39% of 280,000 active; AID 1468; active = well fitted curve in the direction sought with a large enough effect; inconclusive = small, poorly fitted or top-dose-only effect, or another doubt; inactive = no such curve, though single readings can be large; an effect the other way counts as inactive or inconclusive; also: nearly all actives have a fitted effect of over 55% in size
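Read-out: fluorescence polarization of Alexa 594-labeled tau (0.24 uM), 555 nm excitation, 632 nm emission. Mixtures held 15 uM unlabeled K18 P301L, compound and 20 uM heparin, pH 7 acetate buffer, incubated 6 hr at 37 C.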
Large screens that a line does not name were inactive; [ ] = another dose, or the depositor's remark. Shown are actives, neighbours in structure and some others; about 9.9% of the full set was active somewhere. Unless noted, calls follow the shape of the dose curve; as a rule, active = well fitted inhibition curve with a large enough effect (not every such curve was filed as active); inconclusive = small, poorly fitted or top-dose-only effect, or another doubt; inactive = no such curve, though single readings can be large or run the other way.

O=C(N/N=C/c1cc([N+](=O)[O-])ccc1O)NC12CC3CC(CC(C3)C1)C2	Tau fluor cs inconclusive, Tau ThT inhib inconclusive
CCCC(O)(CCN1CCCCC1)c1ccc(OCC)cc1 (stereo not given)	ALDH1A1 inh 0.891µM
O=C(CSc1nnc(-c2ccc(F)cc2)o1)N1CCN(C(=O)c2ccco2)CC1	none
O=C1C(Cl)=C(Nc2ccccc2)C(=O)c2ccccc21	Tau fluor cs 3.5µM[quencher], Tau ThT inhib 3.2µM, Tau FP inhib inconclusive
COc1ccc(-c2nnc(SCc3nnc(-c4ccccc4)o3)n2-c2ccccc2)cc1	HPGD inh 7.9µM
CC(C)CNC(C(=O)Nc1ccc([N+](=O)[O-])cc1Br)c1ccccc1 (stereo not given)	ALDH1A1 inh 3.5µM
O=C(O)c1ccc(NC2=C(Cl)C(=O)c3ccccc3C2=O)cc1	Tau fluor cs 1.8µM[quencher], Tau ThT inhib 1.4µM, Tau FP inhib 3.5µM (no result: ALDH1A1 inh, HPGD inh)
Cc1ccc(S(=O)(=O)N[C@@H](CCc2ccccc2)CC(=O)C(C)(C)C)cc1	none (no result: JMJD2E inh, HPGD inh)
Cc1ccc(CSc2nc3c(c(=O)[nH]2)CCC3)cc1	HPGD inh 10µM
Cc1nn(-c2ccccc2)c(C)c1/C=N/NC(=O)CSc1nnc(SCc2cccc3ccccc23)s1	ALDH1A1 inh inconclusive
O=C1CCCC2=C1C(c1ccc(O)c(O)c1)c1c(ccc3ncccc13)N2 (stereo not given)	JMJD2E inh 25µM, ALDH1A1 inh inconclusive, Tau fluor cs inconclusive, Tau ThT inhib inconclusive (no result: HPGD inh)
O=C1CC(N2CCN(c3ccccc3Cl)CC2)C(=O)N1c1cccc(F)c1 (stereo not given)	ALDH1A1 inh 11µM
c1ccc(Cc2nnc3sc(-c4ccccn4)nn23)cc1	ALDH1A1 inh 14µM, HPGD inh inconclusive, Tau FP inhib inconclusive
Cc1c(C(=O)N2CCOCC2)sc2ncnc(N3CCc4ccccc4C3)c12	none
COc1ccc(-c2nc3c(c4c2C[C@H](c2ccccc2)OC4)CN(C(=O)Cc2cccs2)CC3)c(C)c1	ALDH1A1 inh 3.98µM
Cc1cc2oc(=O)cc(CN3CCc4ccccc43)c2cc1Cl	none
COc1ccccc1N1CCN(C(CNS(C)(=O)=O)c2cccnc2)CC1 (stereo not given)	ALDH1A1 inh 10µM (no result: HPGD inh)
Cc1cc(Cl)ccc1NC(=O)CCC(=O)N/N=C/c1cc([N+](=O)[O-])ccc1O	Tau ThT inhib inconclusive (no result: HPGD inh)
Cc1cc(C(=O)N/N=C/c2cc(Br)cc([N+](=O)[O-])c2O)c2ccccc2n1	JMJD2E inh 6.3µM, Tau fluor cs inconclusive, Tau ThT inhib 7.9µM, Tau FP inhib inconclusive
Cc1cccc(/C(N)=N/OC(=O)c2ccc(Cl)cc2Cl)c1	HPGD inh 15.8µM, Tau ThT inhib inconclusive
CCOC(=O)C1=C(C)Nc2ccc(C)cc2S1	Tau fluor cs inconclusive, Tau ThT inhib 16µM
COC(=O)c1ccc(NC(=O)C(=O)NCCc2sc(-c3cccc(F)c3)nc2C)cc1	Tau ThT inhib inconclusive (no result: JMJD2E inh, ALDH1A1 inh, HPGD inh)
CCCCN(C(=O)NC(=O)Nc1ccc(C)cn1)S(C)(=O)=O	JMJD2E inh inconclusive, ALDH1A1 inh inconclusive (no result: HPGD inh)
Cc1ccc(N2C(=O)C3C4C=CC(CNC(=S)N5CCN(c6ccccc6)CC5)(O4)C3C2=O)cc1 (stereo not given)	ALDH1A1 inh 0.63µM (no result: HPGD inh)
COc1ccc(NC(=O)c2ccc(CNc3c(NC4CCCCC4)c(=O)c3=O)cc2)cc1OC	HPGD inh 18µM
Cc1ccc(/C=C/C(=O)NC2CCCCCCC2)o1	ALDH1A1 inh 3.55µM, HPGD inh 3.55µM, Tau ThT inhib inconclusive, Tau FP inhib inconclusive
COc1cccc(NC(=O)CN2C(=O)CC(c3ccco3)Sc3ccccc32)c1 (stereo not given)	none (no result: JMJD2E inh, ALDH1A1 inh, HPGD inh)
COc1ccccc1N1CCN(C(=O)CSc2nc3ccccc3o2)CC1	ALDH1A1 inh 8.9µM, Tau ThT inhib inconclusive
CCCSc1nc(-c2ccc(OC)cc2)cc(-c2ccccc2OC)c1C#N	Tau fluor cs inconclusive, Tau ThT inhib 22.4µM, Tau FP inhib 25.1µM (no result: JMJD2E inh, ALDH1A1 inh, HPGD inh)
COc1cc2c(cc1OC)CN(C(=O)c1cc3ccccc3oc1=O)CC2	none
COc1ccc(COC(=O)N/N=C2/C[C@@H](O)[C@@H](O)[C@@H]3[C@@H]4C(=O)N(C(C)(C)C)C(=O)[C@H]4CC[C@@H]23)cc1	none (no result: JMJD2E inh, HPGD inh)
COc1ccc(CCNC(=O)c2ccc3c(c2)CCN3S(C)(=O)=O)cc1	none (no result: JMJD2E inh, ALDH1A1 inh, HPGD inh)
CO[C@H]1COC(=O)C/C=C\[C@@H](C)COC(=O)[C@@H](CCSC)NC(=O)C/C=C\[C@@H]1C	Tau fluor cs inconclusive, Tau ThT inhib inconclusive, Tau FP inhib inconclusive (no result: JMJD2E inh, HPGD inh)
O=C1CC(N2CCC(c3nc4ccccc4o3)CC2)C(=O)N1c1ccc(Cl)c(C(F)(F)F)c1 (stereo not given)	ALDH1A1 inh 8.9µM, HPGD inh 20µM
CCc1cc(=O)oc2cc3occ(-c4ccc(OC)c(F)c4)c3cc12	JMJD2E inh inconclusive, HPGD inh inconclusive
Cc1cc(C)cc(NC(=O)c2ccc(CNc3c(N4CCCC4)c(=O)c3=O)cc2)c1	none (no result: ALDH1A1 inh, HPGD inh, Tau ThT inhib)
Brc1ccc(CNc2cc3c(cc2Br)OCCO3)cc1	Tau fluor cs inconclusive (no result: HPGD inh)
C=CCSC1=C(C#N)C(c2ccccc2Cl)CC(=O)N1 (stereo not given)	ALDH1A1 inh 25µM
CCN(CC)S(=O)(=O)c1cc(OC)c(Cl)cc1OC	none (no result: HPGD inh)
Cc1c(C(=O)N2CCCCC2C)sc2ncnc(N3CCc4ccccc4C3)c12 (stereo not given)	ALDH1A1 inh 7.9µM, Tau ThT inhib inconclusive (no result: HPGD inh)
COc1ccc(S(=O)(=O)Nc2ccccn2)c(C)c1C	ALDH1A1 inh 25µM
COc1ccc(/C=C/C(=O)N2CCN(C)CC2)cc1S(=O)(=O)N1CCCCC1	ALDH1A1 inh inconclusive, Tau FP inhib inconclusive (no result: HPGD inh)
Cc1nnc(SCc2cccc3ccccc23)s1	none (no result: HPGD inh)
Cn1cccc1C(=O)N1CCC2(CCN(C(=O)Nc3cccc(F)c3)CC2)CC1	none (no result: JMJD2E inh, Tau fluor cs, Tau ThT inhib, Tau FP inhib)
NS(=O)(=O)c1ccc(N/N=C/c2cn(-c3ccccc3)nc2-c2cccs2)c([N+](=O)[O-])c1	ALDH1A1 inh inconclusive, Tau fluor cs inconclusive, Tau ThT inhib 2.5µM (no result: HPGD inh)
COCCNC(=O)CCSCc1ccccc1F	HPGD inh 25µM
CCCC(=O)Nc1nc(C)c(-c2csc(Nc3ccc(Cl)cc3)n2)s1	ALDH1A1 inh inconclusive, Tau fluor cs 14µM[quencher], Tau ThT inhib 13µM
CCOc1ccccc1OCC(=O)NNC(=O)Cn1cnc2c1c(=O)n(C)c(=O)n2C	none (no result: HPGD inh)
CCc1ccc(/C=C2\CN(CC)Cc3c2nc2ccccc2c3C(=O)O)cc1	ALDH1A1 inh inconclusive, Tau ThT inhib 25µM, Tau FP inhib inconclusive
